From PubChem BioAssay
Hits are enriched below; roughly 1.4% of the tested compounds scored in any of these assays.
AmpC inh detg: blocks E. coli AmpC beta-lactamase in detergent assay. P00811. AmpC hydrolysis of nitrocefin, absorbance 480 nm, 0.01% Triton. Potency, µM (top dose mostly 114 µM), for the others: at the highest dose activity change, negative = inhibition, usual class: inhibitors. actives 0.041% (n = 370,000);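 also: potency is read from the fitted curve at half-maximal effect; 0% = no-compound wells and -100% = no-enzyme wells; nearly all actives have a fitted effect of over 25% in size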
Target sequence (P00811 whole entry, looked up): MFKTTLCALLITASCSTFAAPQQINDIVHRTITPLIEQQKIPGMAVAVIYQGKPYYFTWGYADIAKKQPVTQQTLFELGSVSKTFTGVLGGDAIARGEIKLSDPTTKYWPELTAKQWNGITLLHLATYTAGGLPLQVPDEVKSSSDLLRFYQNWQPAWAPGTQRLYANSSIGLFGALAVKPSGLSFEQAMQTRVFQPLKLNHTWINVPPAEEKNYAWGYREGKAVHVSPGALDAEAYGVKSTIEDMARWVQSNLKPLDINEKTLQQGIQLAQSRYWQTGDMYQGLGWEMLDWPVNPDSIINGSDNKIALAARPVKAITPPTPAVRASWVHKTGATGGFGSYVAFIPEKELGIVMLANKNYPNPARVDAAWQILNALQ
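20 mM phosphate pH 7.0 + 0.01% (detergent screen) or 0.0001% Triton X-100; 5.3 nM AmpC reagent; cpd preinc 15 min RT; nitrocefin (800 uM stock) to start; A480 q20 s × 4 min; Activity was normalised to no-enzyme and no-compound control wells.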
NS1 inh: inhibitors of influenza NS1 protein function; Potency, µM (doses to about 46.1 µM), inactives show top-dose activity, positive = more growth; actives 0.4% (n = 270,000); calls by dose curve; also: potency is read from the fitted curve at half-maximal effect; actives are rising curves; nearly all actives have a fitted effect of over 50% in size
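Recovery from NS1-induced slow growth read by OD600 in budding yeast switched to galactose assay medium (pH 6.0, -URA) at 1:100 dilution. Compound 23 nl per well; the matching strain lacking NS1 serves as control.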
SARS PLP yeast: SARS-CoV PLP inhibition in yeast | S. cerevisiae expressing SARS-CoV PLpro, growth rescue | Potency, µM (series often up to 32.9 µM), for the others: at the top dose activity, positive = growth rescue, most hits filed as activators | actives 0.19% (n = 330,000); calls by dose curve; also: potency is read from the fitted curve at half-maximal effect; 0% is about no effect; nearly all actives have a fitted effect of over 55% in size
AmpC inh no detg: AmpC beta-lactamase inhibition without detergent; P00811; Potency, µM (top dose mostly 57.1 µM), without a hit: top-dose activity change, negative = inhibition, most hits filed as inhibitors; actives 0.52% (n = 330,000); AmpC nitrocefin hydrolysis, absorbance 480 nm, 0.0001% Triton; AID 485341;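 also: potency is read from the fitted curve at half-maximal effect; plate controls were no compound for no effect and no enzyme for full effect; nearly all actives have a fitted effect of over 20% in size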
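20 mM phosphate pH 7.0 + 0.01% (detergent screen) or 0.0001% Triton X-100; 5.3 nM AmpC reagent; cpd preinc 15 min RT; nitrocefin (800 uM stock) to start; A480 q20 s × 4 min; Activity was normalised to no-enzyme and no-compound control wells.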
Giardia FBPA inh: Giardia lamblia aldolase inhibition. A8B2U2. purified Giardia FBPA. Potency, µM (series often up to 59.6 µM), for inactives: top-dose activity, negative = inhibition, usual class: inhibitors. actives 0.71% (n = 290,000). AID 2451; also: potency is read from the fitted curve at half-maximal effect; % is scaled to controls: 0 for no effect and ±100 for the full control effect; nearly all actives have a fitted effect of over 55% in size
Target sequence (A8B2U2 whole entry, looked up): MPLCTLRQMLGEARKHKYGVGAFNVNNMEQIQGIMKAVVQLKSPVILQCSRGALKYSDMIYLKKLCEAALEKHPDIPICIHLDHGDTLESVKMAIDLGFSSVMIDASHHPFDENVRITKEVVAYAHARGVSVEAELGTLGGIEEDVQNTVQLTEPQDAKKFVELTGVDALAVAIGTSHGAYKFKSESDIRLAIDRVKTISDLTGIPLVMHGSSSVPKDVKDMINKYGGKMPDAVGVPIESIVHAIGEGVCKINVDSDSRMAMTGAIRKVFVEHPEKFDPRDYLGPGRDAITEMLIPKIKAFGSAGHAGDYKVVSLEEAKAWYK
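Giardia FBPA (40 nM reagent) was preincubated 10 min at RT with compound (up to 57.5 uM final), then substrate plus GAPDH/TPI/NAD/arsenate coupling system with diaphorase/resazurin was added; resorufin fluorescence (525/598 nm) was read after 20 min.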
NS1 inh valid: influenza NS1 function inhibition validation; shares compounds with NS1 inh; influenza NS1 function cell assay, 15-point titration; activity change, negative = inhibition, % at 32.9 µM; 1,400 tested, under 10 active; AID 492980; calls by dose curve; also: 0% is about no effect
Flu PR8 replic: reduces influenza A/PR/8/34 replication in MDCK cells | MDCK infected influenza A/PR/8/34, virus titer TCID50; hits give low values | virus titer (log TCID50), log10 TCID50 at 5 µM | actives 30% (n = 95) | shares compounds with NS1 inh; call rule not given here
* marks the source's active call; other numbers are inactive results; ? = inconclusive; nt = no result shown. Unless noted, calls follow the shape of the dose curve; as a rule, active = well fitted curve in the direction sought with a large enough effect; inconclusive = small, poorly fitted or top-dose-only effect, or another doubt; inactive = no such curve, though single readings can be large; an effect the other way counts as inactive or inconclusive.

SMILES | AmpC inh detg | NS1 inh | SARS PLP yeast | AmpC inh no detg | Giardia FBPA inh | NS1 inh valid | others
CCCCC1=CC2=CC(=O)C(C)(OC(=O)CC)C(=O)C2=CN1CCOC (stereo not given) | -2.3% | ? | -2.6% | 43.3% | ? | 8.4
Cc1ccc(C)c(N2CCN(C(=O)CCNC(=O)Cn3ccc4ccccc4c3=O)CC2)c1 | 3.9% | ? | 29.6% | -15.1% | 3.1% | 3.2
COc1ccc2[nH]c(=O)c(CNc3cccc(C)c3)cc2c1 | -2.5% | 2.82µM* | 5.8% | -24.3% | ? | 0.2
O=c1cc(O)n(C2CCCCCC2)c(=O)[nH]1 | -7.9% | 11.8% | -2.6% | -33.9% | -10.1% | nt
COc1ccccc1N1CCN(CCOc2c(OC)cccc2OC)CC1 | ? | -4.9% | 3.7% | 11.7% | -15.2% | nt
COc1cc(-c2ccccc2)[nH]c(=S)n1 | 6.1% | nt | 9.7% | -3.5% | nt | nt
CCN1CCN(Cc2c(O)ccc3c2O/C(=C\C=C\c2ccccc2)C3=O)CC1 | ? | 10µM* | -3.1% | 168.8% | 17.3% | -35.5
Cc1ccc(NC(=O)c2noc3c2CCc2ccccc2-3)cc1 | 2.0% | -5.7% | 9.5% | -26.1% | 3.1% | nt
Cc1cc(C)c2c(n1)sc1c(-c3ccccc3)c(C#N)c(N)nc12 | -21.6% | 4.47µM* | -2.2% | -26.4% | 14.4% | 2.0
O=C(O)Cc1ccc(NC(=S)NCc2ccco2)cc1 | -8.8% | 8.3% | 15.2% | -22.5% | -14.8% | nt
CCc1ccc(/C=C2\CN(CC)Cc3c2nc2ccccc2c3C(=O)O)cc1 | -8.0% | 3.55µM* | 0.6% | 53.8% | ? | -14.7
CC(=O)Nc1cccc(N=NN2CCOCC2)c1 | -2.4% | 0.3% | 0.7% | -16.0% | 5.2% | nt
Cc1ccccc1C(=O)Nc1cc(C(F)(F)F)ccc1-n1cncn1 | 0.7% | nt | 3.5% | 0.0% | nt | nt
COc1cc(NC(=O)COC(=O)c2cc(S(=O)(=O)N3CCCCC3)ccc2Cl)c(C)cc1[N+](=O)[O-] | -4.1% | 14.1µM* | 1.7% | -20.3% | 0.3% | 9.9 | Flu PR8 replic=8.33
Cc1ccccc1C(=O)Nc1cccc(C(=O)Nc2ccccc2C(=O)O)c1 | -6.1% | 11.2µM* | -3.8% | -19.6% | 11.4% | 14.0
CCOCCCn1c(=N)c(C(=O)NC2CCCCC2)cc2c(=O)n3ccccc3nc21 | 6.1% | nt | nt | nt | nt | nt
Cc1ccc(-n2nnnc2SCC(=O)c2cc(C)n(-c3cc(C)on3)c2C)c(C)c1 | -12.8% | ? | 11.4% | -1.3% | -7.5% | -15.2
Cc1ccc(C(=O)OCN2C(=O)c3ccccc3C2=O)c(O)c1 | -1.3% | 20.5% | 7.8% | -16.0% | 3.7% | nt
COCC(=O)NCc1ccc2c(c1)cc(C)n2C | -2.6% | 6.9% | -5.6% | 7.4% | -23.0% | nt
Cc1ccc(NC(=O)CN2C(=O)S/C(=C\c3cc(C)n(-c4cccc(C(=O)O)c4)c3C)C2=O)cc1 | -8.9% | 11.2µM* | 0.6% | -30.0% | 1.0% | 7.4
Cc1nn(CC(=O)N2CCN(c3ccccc3F)CC2)c(=O)c2cccn12 | 1.9% | nt | nt | nt | nt | nt
CC(C)OCCCNC(=O)c1c(N)n(/N=C/c2ccccn2)c2nc3ccccc3nc12 | -18.6% | 8.91µM* | 1.0% | -5.7% | 0.0% | 8.2
Cc1ccn2c(NCc3ccccc3)c(-c3cccc(SC4CCCCC4)c3)nc2c1 | nt | nt | 14.5% | -22.6% | nt | nt
Cc1cccc(NS(=O)(=O)c2cccc(C(=O)Nc3cccc(C(=O)O)c3)c2)c1 | -6.2% | 2.24µM* | -0.9% | -23.9% | -5.6% | 31.4
O=C(O)c1cccc(S(=O)(=O)N2CCN(S(=O)(=O)c3ccc4ccccc4c3)CC2)c1 | -15.6% | nt | 2.1% | -12.9% | nt | nt
SMILES | AmpC inh detg | NS1 inh | SARS PLP yeast | AmpC inh no detg | Giardia FBPA inh | NS1 inh valid | others
CC(C)C[C@H](NC(=O)c1nc[nH]c1C(=O)NC(c1ccccc1)c1ccccc1)C(=O)OC(C)(C)C | 10.3% | 10µM* | 0.5% | -10.8% | -16.5% | 15.3
O=C(CCn1c(=O)c2ccccc2n(Cc2cccc([N+](=O)[O-])c2)c1=O)N1CCc2ccccc2C1 | -18.9% | 5.01µM* | -2.3% | -14.2% | 0.2% | 9.3
COCC(C)n1c(C)cc(C(=O)CSc2nc(C)c(C)c(C)n2)c1C (stereo not given) | -11.1% | ? | 0.2% | 35.0% | 1.2% | -5.1
Cc1cccc(NC(=O)C2CCCN(c3nc(C)cc(C)n3)C2)c1 (stereo not given) | -7.3% | 8.91µM* | -0.6% | 8.8% | 3.4% | 1.3
CC(C)C[C@H](NC(=O)c1[nH]cnc1C(=O)N[C@@H](C)C(=O)OCc1ccccc1)C(=O)OC(C)(C)C | 6.6% | 12.6µM* | -2.2% | 52.3% | -28.8% | -28.4
c1ccc(Cn2cc(-c3cccnc3)cn2)cc1 | 9.3% | nt | 11.7% | -7.6% | nt | nt
CCOc1ccc(C(CC(=O)O)NC(=O)COc2ccccc2)cc1OC (stereo not given) | -5.3% | nt | 3.7% | -12.2% | 1.3% | nt
NS(=O)(=O)c1ccc(NC(=S)NCC2CCCO2)cc1 (stereo not given) | 1.2% | 9.9% | -8.1% | -24.7% | -1.8% | nt
CCOc1ccc(CNC(=O)c2cc(=O)[nH]c3ccc(S(=O)(=O)N4CCCC4)cc23)cc1 | 5.0% | nt | nt | nt | nt | nt
Cc1ccc(NC(=O)NNC(=O)Cn2nc(-c3ccccc3)c(-c3ccccc3)c(C#N)c2=O)cc1 | -2.5% | ? | -1.3% | -36.7% | 14.5% | -36.9
CCc1ccc(Nc2nnc(SCC(=O)Nc3cccc(S(=O)(=O)NC4=NCCCCC4)c3)s2)cc1 | ? | 11.2µM* | -5.3% | -8.8% | -1.0% | 11.7
CC(=O)NC(CC(=O)Nc1cccc(S(=O)(=O)N2CCOCC2)c1)c1ccccc1 (stereo not given) | -16.4% | nt | -0.6% | 0.8% | nt | nt
CCC(C)NC(=O)c1c(N)n(/N=C/c2ccccn2)c2nc3ccccc3nc12 (stereo not given) | 3.7% | 11.2µM* | 7.5% | -2.2% | 0.8% | ?
C=CCn1c(SC(C)C(=O)Nc2ccc(F)c(F)c2F)nnc1C1CC1 (stereo not given) | -12.1% | nt | -1.0% | 10.0% | nt | nt
Cc1cc(NC(=O)CSc2nnc(-c3cccs3)n2N)no1 | 2.7% | ? | 9.0% | -4.9% | -1.9% | -7.5
COc1cc(/C=N/n2c(-c3n[nH]c4c3CCC4)n[nH]c2=S)ccc1O | ? | 5.62µM* | 2.5% | -21.4% | -13.5% | ?
S=C(NCCc1ccccc1)NCCc1cnc[nH]1 | -11.0% | 18.7% | 8.4% | -8.6% | -25.9% | nt
